Structures are written as SMILES. Results filed as inconclusive are left out. Values without a mark were called inactive. The source made the active and inactive calls. Calls come from the whole dose curve; as a rule, active = well fitted cell-killing curve with a large enough effect; inconclusive = small, poorly fitted or top-dose-only effect, or effect the other way; inactive = no such curve, though single readings can be large or run the other way.
Potency is the fitted concentration of half-maximal effect.

This test in a line: Viability qHTS for spleen associated tyrosine kinase inhibitor (SYKi) drug resistant MV4-11 cells (AID 1963824). Note: nearly all actives have a fitted effect of over 35% in size. The following applies: SYKi-resistant MV4-11 viability, CellTiter-Glo, 72 h; series mostly up to 45 µM; viability, % of control: at the top concentration. A digest of the protocol: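 CellTiter-Glo luminescence, read 10 min after reagent addition, reports viability after a 72 hr compound exposure. Cells are an MV4-11 line made resistant to SYK inhibition, seeded at 500 per well onto compound-containing plates.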
On to `CC1=C(C)C(=O)OC(C(C)C2C(O)CC3C4C5OC5C5(O)CC(OC6OC(CO)C(OC7OC(C)C(O)C(O)C7O)C(O)C6O)CC(O)C5(C)C4CCC32C)C1` (stereo not given), for which the “viability, % of control” value was 80.7% [at 17.3 µM].
Turning to `COc1cc2c(cc1OC)[C@@H]1[C@H](O)[C@@H](OC)C=C3CCN(C2)[C@H]31`, the Potency was 1.8 µM (active).
Take `C=C1C(=O)O[C@@H]2/C=C(\C)CC/C=C(/C=O)[C@H](OC)[C@@H](OC(=O)C(C)C)[C@@H]12`: the Potency was 2.55 µM (active).
With `N#C/C(=C(\N)Sc1ccc(N)cc1)c1ccccc1C(F)(F)F`, the Potency was 7.31 µM (active).
On the same count and under the same terms, to `CC(C)(O)c1ccc2c(c1)ncn2-c1cccc(-c2ccccc2C#N)c1` belongs 18.4 µM (active).
On the same count and under the same terms, for `COc1cc(/C=C2\CCCN([C@@H](C)c3ccc(F)cc3)C2=O)ccc1-n1cnc(C)c1` the value was 5.17 µM (active); for `COC(=O)N[C@H](C(=O)N1CCC[C@H]1c1ncc(-c2ccc(-c3ccc(-c4cnc([C@@H]5CCCN5C(=O)[C@@H](NC(=O)OC)C(C)C)[nH]4)cc3)cc2)[nH]1)C(C)C`, 16.6 µM (active).
Still for that read-out and setting: for `CO[C@H]1/C=C\O[C@@]2(C)Oc3c(C)c(O)c4c(O)c(c5c(nc6cc(C)ccn65)c4c3C2=O)NC(=O)/C(C)=C\C=C/[C@H](C)[C@H](O)[C@@H](C)[C@@H](O)[C@@H](C)[C@H](OC(C)=O)[C@@H]1C` the value was 16.4 µM (active).
On to `C/C=C(\C)C(=O)OC1C2(O)CC3=C4CC(=O)OC(c5ccoc5)C4(C)CCC3C(C)(C2=O)C(C(OC(C)=O)C(=O)OC)C1(C)C` (stereo not given), for which the Potency is 4.85 µM (active).
`CCNC(=O)Nc1ccc(Oc2ncnc(N)c2/C=N/OC)cc1Cl`: the Potency is 18.6 µM (active).

The values above are taken from PubChem BioAssay (NCATS).
